Compound activity as filed in PubChem.
Compounds with a hit are over-represented: about 3.6% of the library has one in this group of screens.
Anthrax LF prot – Bacillus anthracis LF protease inhibitors, primary screen, biochemical, multiplex microsphere, MLPCN library | actives 0.12% (n = 360,000) | multiplex microsphere protease cleavage assay | Lethal factor (Bacillus anthracis), P15917 | inhibition, % at 10 µM; note: plate controls were buffer without enzyme for full effect and enzyme alone for no effect
BoNT F protease – BoNT/F light chain protease inhibitors, primary screen, biochemical, flow cytometry, MLPCN library; Botulinum neurotoxin type F light chain protease (Clostridium botulinum); Multiplex microsphere protease cleavage assay; inhibition, % at 10 µM; actives 0.22% (n = 360,000); AID 588497, 2011; in the data active = inhibition above about 35%, passing the limit was not always enough; note: plate controls were buffer without enzyme for full effect and enzyme alone for no effect
MazF activator – activators of E. coli MazEF toxin-antitoxin RNase, primary screen, biochemical, fluorescence, uHTS; Endoribonuclease toxin MazF (Escherichia coli (strain K12)), P0AE70; activation, % at 20 µM; actives 0.32% (n = 350,000); FAM/BHQ RNA-DNA oligo cleavage fluorescence, 5 h; in the data active = activation above about 50%
Target sequence (P0AE70 whole entry, looked up): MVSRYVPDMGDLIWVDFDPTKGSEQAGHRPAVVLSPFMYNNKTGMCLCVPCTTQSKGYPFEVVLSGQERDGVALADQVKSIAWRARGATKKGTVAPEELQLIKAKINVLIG
Autofluor counter – compound fluorescence in toxin protease inhibitor counterscreen; compound autofluorescence counterscreen, microsphere flow cytometry; stronger effect = higher value; fluorescence intensity (concentration not given with the values); actives 3.1% (n = 360,000); in the data active = fluorescence intensity above about 16000
BoNT-A LC inh2 – BoNT/A light chain protease inhibitors, primary screen, biochemical, flow cytometry, MLPCN library. actives 0.17% (n = 360,000). multiplex microsphere protease substrate cleavage. AID 588499, 2011. inhibition, % at 10 µM; note: plate controls were buffer without enzyme for full effect and enzyme alone for no effect
* marks the source's active call; other numbers are inactive results. Cut-off read from the data, not from the text of the source, unless noted: active = inhibition above about 30%; inconclusive = no clear call, values can overlap the other calls; inactive = below that.

`NC(=O)N/N=C/c1sc(N2CCCCC2)nc1-c1cccs1` gave Anthrax LF prot -9.6, BoNT F protease -17.3, MazF activator 9.2, Autofluor counter 4855 and BoNT-A LC inh2 4.9.
Screening Cc1cccc(N2CCN(C(=O)c3cn(C)c(=O)c4c3c3ccccc3n4C)CC2)c1C returned Anthrax LF prot -3.1, BoNT F protease 0.1, MazF activator -8.9, Autofluor counter 23203* and BoNT-A LC inh2 0.0.
`COc1ccc(/C=N/Nc2nc(-c3ccc(C)cc3)c(NC(C)=O)s2)cc1OC` gave Anthrax LF prot 36.5*, BoNT F protease inconclusive, MazF activator -3.7, Autofluor counter 4131 and BoNT-A LC inh2 2.9.
Screening CNc1cncc(-c2ccc(F)cc2F)n1 returned Anthrax LF prot 1.1, BoNT F protease 1.0, Autofluor counter 3750 and BoNT-A LC inh2 -0.4.
`Cc1c(NC(=O)CSc2nccn2C)c(=O)n(-c2ccccc2)n1C` gave Anthrax LF prot -1.0, BoNT F protease 0.2, MazF activator 6.0, Autofluor counter 16417* and BoNT-A LC inh2 inconclusive.
Screening Cc1ccc(S(=O)(=O)N2CCN(C(=O)C(C)Cn3cncn3)CC2)cc1 (stereo not given) returned Anthrax LF prot 0.5, BoNT F protease -4.3, MazF activator -23.1, Autofluor counter 4311 and BoNT-A LC inh2 0.7.
Screening CCCCn1c(SCC(=O)Nc2cc(C)on2)nc2c1c(=O)n(C)c(=O)n2C returned Anthrax LF prot -0.6, BoNT F protease -2.9, MazF activator -2.5, Autofluor counter 9657 and BoNT-A LC inh2 0.2.
Screening CC12CCC(C(=O)NCCCN3CCOCC3)(C(Br)C1=O)C2(C)C (stereo not given) returned Anthrax LF prot -0.6, BoNT F protease 6.4, MazF activator 3.2, Autofluor counter 6089 and BoNT-A LC inh2 -0.4.
For O=C(c1ccco1)n1c(=S)nc2ccccn21 the results were Anthrax LF prot -0.5, BoNT F protease 2.1, MazF activator 5.2, Autofluor counter 22668* and BoNT-A LC inh2 1.4.
Screening CSc1ccc(/C=C/C(=O)c2c(O)cc(C)oc2=O)cc1 returned Anthrax LF prot -2.1, BoNT F protease 45.1*, MazF activator 17.6, Autofluor counter 4310 and BoNT-A LC inh2 -2.5.
CCOc1ccccc1-c1nn2c(Cc3ccccc3)nnc2s1 was read as Anthrax LF prot -3.2, BoNT F protease -17.2, MazF activator -5.1, Autofluor counter 19404* and BoNT-A LC inh2 -13.7.
For O=C1C2CC=CCC2C(=O)N1c1cccc(OS(=O)(=O)c2ccc3ccccc3c2)c1 (stereo not given) the results were Anthrax LF prot -8.9, BoNT F protease -3.2, MazF activator -8.1, Autofluor counter 20101* and BoNT-A LC inh2 inconclusive.
`COc1ccc(C(=O)N2CCCC(O)C2)cc1OC1CCN(C(C)C)CC1` (stereo not given) gave Anthrax LF prot -0.8, BoNT F protease 3.8, MazF activator 6.1, Autofluor counter 4620 and BoNT-A LC inh2 6.7.
`COc1ccc2[nH]c3c(=O)n(CCN4CCOCC4)cnc3c2c1` gave Anthrax LF prot -1.7, BoNT F protease -6.4, MazF activator 11.2, Autofluor counter 3386 and BoNT-A LC inh2 0.3.
`C=CCn1c(C(CCC(C)C)CC(C)(C)O)n[nH]c1=S` (stereo not given) gave Anthrax LF prot -0.1, BoNT F protease -5.7, MazF activator -1.6, Autofluor counter 24772* and BoNT-A LC inh2 -4.4.
For COC(=O)c1sccc1-c1ccc(C(=O)Nc2ccccc2)o1 the results were Anthrax LF prot 1.4, BoNT F protease 2.3, MazF activator 5.1, Autofluor counter 19373* and BoNT-A LC inh2 inconclusive.
O=C(NCc1ccccc1Cl)C1CCCN1C(=O)Nc1ccccc1 (stereo not given) was read as Anthrax LF prot -10.5, BoNT F protease -13.2, MazF activator -7.9, Autofluor counter 3921 and BoNT-A LC inh2 -5.6.
For CCN(CC)c1ccc(C=Nc2cc(C)ccc2C)c(O)c1 the results were Anthrax LF prot 27.7, BoNT F protease 20.2, MazF activator 1.7, Autofluor counter 2815 and BoNT-A LC inh2 72.4*.
Screening COC(=O)c1cc(C(=O)c2cc(Cl)ccc2O)coc1=N returned Anthrax LF prot -5.8, BoNT F protease 1.5, MazF activator -4.7, Autofluor counter 4569 and BoNT-A LC inh2 0.9.
For COCCCn1c(N)c(C(=O)OCCOC)c2nc3ccccc3nc21 the results were Anthrax LF prot -1.2, BoNT F protease -0.3, MazF activator -1.6, Autofluor counter 4788 and BoNT-A LC inh2 1.8.
